FAS TE block: FAS thioesterase domain inhibitors, primary screen, biochemical, fluorescence intensity, uHTS; recombinant FAS-TE, OMFH fluorogenic substrate, fluorescence endpoint; inhibition, % at 15 µM; 360,000 tested, 0.67% active; AID 602261, 2012;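 active = compounds whose normalised, plate-corrected inhibition of enzyme fluorescence in the single-dose primary screen is 50% or more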;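 note: 0% = DMSO with enzyme and 100% = substrate without enzyme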
PfGluPho inh: PfG6PD enzyme inhibitors, primary screen, biochemical, fluorescence intensity, uHTS. 350,000 tested, 0.78% active. AID 504690, 2011. PfGluPho enzyme, NADPH resazurin-diaphorase fluorescence. inhibition, % at 20 µM;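 active = inhibition reaching at least a set limit at 20 µM in the primary screen, cut at about 59% in these data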;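 note: 0% = DMSO wells with substrate and 100% = DMSO wells lacking glucose-6-phosphate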
H9c2 protect: cardioprotection against H2O2-induced cell death, primary screen, uHTS, H9c2 cells, ATPLite luminescence | H9c2 cardiomyocytes, H2O2 injury protection, 2 h | protection from H2O2 cell death, % at 20 µM | 360,000 tested, 0.63% active | AID 588492, 2011;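 active = compounds giving at least 50% protection of heart cells from peroxide-induced death in the single-dose screen, raw or plate-pattern-corrected value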;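 note: 0% = DMSO wells with peroxide and 100% = DMSO wells without peroxide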
CRFBP-R2 block: antagonists of CRF-BP/CRF-R2 complex, primary screen, cell-based, HEK293, calcium dye fluorescence, uHTS. CRF-induced calcium fluorescence. 350,000 tested, 0.59% active. inhibition, % at 11.8 µM;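 active = inhibition of the ligand-induced calcium signal above about 50% at the single tested concentration, limit read from the data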
CRFBP-R2 agonist: agonists of CRF-BP/CRF-R2 complex, primary screen, cell-based, HEK293, calcium dye fluorescence, uHTS | calcium dye fluorescence (FLIPR); percent of saturating CRF peptide response | activation, % at 13.2 µM | 350,000 tested, 0.46% active;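 active = activation of at least 50%, plus an integration ratio under a set limit after plate pattern correction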;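 note: plate controls were neutral control wells without compound for no effect and CRF at EC100 for full effect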
aDG glyco up: activators of alpha-DG glycosylation, primary screen, uHTS, Pro5-aDG cells, AlphaScreen | AID 624168, 2012 | activation, % at 10 µM | 360,000 tested, 0.22% active | alpha-DG glycosylation AlphaScreen (IIH6); 0% Pro5, 100% B10-LARGE cell signal;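 active = activation of at least 8% versus controls, or a plate z-score of at least 8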;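 note: Pro5 are CHO cells carrying HIG-tagged alpha-DG that lacks glycosylation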
aDG conf: alpha-DG glycosylation enhancers, retest, confirmation, single concentration, Pro5-aDG cells. AID 651671, 2012. shares compounds with aDG glyco up. IIH6 AlphaLISA; scaled to LARGE-overexpressing B10 cells as 100%. 600 tested, 17% active. activation, % at 10 µM (by protocol);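 active = activation of at least 7% in one or more replicates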;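 note: cells exposed to compound for two days before detection; 0% = DMSO-treated Pro5 cells and 100% = DMSO-treated B10-LARGE cells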
Starred values were filed as active, the others as inactive; / = no result given. An excerpt weighted towards active compounds, which were near 3.2% of everything screened.

SMILES	FAS TE block	PfGluPho inh	H9c2 protect	CRFBP-R2 block	CRFBP-R2 agonist	aDG glyco up	aDG conf
Cc1nn(C)cc1C1C2=C(CC(C)(C)CC2=O)N(c2ccccc2)C2=C1C(=O)CC(C)(C)C2	-5	-6	13	22	-3	4.2*	-1
O=C(c1cc(Cl)nc2ccccc12)N1CCN(S(=O)(=O)c2cccc(F)c2)CC1	2	0	13	42	-1	0	/
CCC(O)CNC(=O)CCc1nnc(C2(c3ccc(Cl)cc3)CCC2)o1 (stereo unspecified)	-3	-8	-8	21	3	0	/
CCN1CCc2c(sc(NC(=O)c3ccc(S(=O)(=O)N4CCCC4)cc3)c2C(=O)NC)C1	-5	4	-14	-16	2	47*	0
CCc1nc2ccc(C(=O)NC3CCN(Cc4ccccc4)CC3)cn2c1N(C)Cc1cc2ccccc2s1	10	/	-30	/	/	6.4*	11*
C[C@H](NC(=O)c1[nH]cnc1C(=O)Nc1ccc(CNC(=O)OC(C)(C)C)cc1)C(=O)OC(C)(C)C	16	37	22	-3	1	0	/
O=C(Nc1ccccc1F)c1ccc([N+](=O)[O-])s1	-4	10	0	1	-2	16*	3.7*
COc1ccc(C2/C(=C(/O)c3ccc(C)cc3)C(=O)C(=O)N2CCCN2CCOCC2)cc1 (stereo unspecified)	1	0	-4	22	-1	0	/
CC(C)NC(=O)c1nc2c(nnn2Cc2cccc(Cl)c2)c(=O)[nH]1	-4	-4	-4	4	0	0	/
c1ccc(-c2nnc(CN3CCN(C(c4ccccc4)c4ccccc4)CC3)o2)cc1	9	-13	2	44	-2	6.8*	0
CCC(C(=O)NCc1ccco1)N(C(=O)CNS(=O)(=O)c1ccc(F)cc1)c1ccccc1F (stereo unspecified)	-2	4	0	1	-1	3.5*	-1
CCOC(=O)C(CC)n1cnc2c(nnn2-c2cccc(OC)c2)c1=O (stereo unspecified)	-4	-8	4	11	0	0	/
COc1ccc2sc(/C=C/c3ccccc3O)[n+](C)c2c1	-8	45	-8	-78	45	11*	1
O=C1Cc2cc(NS(=O)(=O)c3ccc([N+](=O)[O-])cc3)cc3c2N1CCC3	-7	-16	11	-2	0	0	/
FC(F)Oc1ccc(NC(=S)NC23CC4CC(CC(C4)C2)C3)cc1	22	7	-9	5	6	2.0*	0
Cc1cc(C)n2nc(SCC(=O)N3CCCC(C)C3)nc2n1 (stereo unspecified)	-4	-9	2	11	-1	0	/
O=S(=O)(NNc1ncc(C(F)(F)F)cc1Cl)c1ccccc1	-7	55	-1	-2	-1	0	/
Cc1ccc(S(=O)(=O)NC(=O)NCc2ccccn2)cc1	-6	-13	-3	14	-1	51*	-1
CC(C)NC(=O)CN1CCN(C(c2cc3ccccc3o2)c2nnnn2C(C)(C)C)CC1 (stereo unspecified)	-4	/	/	/	/	0	/
CCOC(=O)N1CCN(C(=O)c2cc(COc3ccc4ncccc4c3)on2)CC1	-5	-6	-23	32	-1	7.8*	1
COc1ccc(C(C)=O)cc1COC(=O)CNC(=O)C1CCCCC1	-6	2	18	1	-4	9.1*	0
O=C(COc1ccc([N+](=O)[O-])cc1)N/N=C/c1cc([N+](=O)[O-])ccc1N1CCOCC1	19	4	11	3	1	0	/
CC(Oc1cccc(Cl)c1)C(=O)Nc1ccc(S(=O)(=O)N(C)C2CCN(C)CC2)cc1 (stereo unspecified)	-7	-5	-1	-2	33	5.7*	5.3*
O=C(/C=C/c1ccco1)Nc1ccc(-c2nc3ccccc3[nH]2)cc1	-3	1	17	-46	8	5.0*	-1
CCOC(=O)C(C(=O)OCC)C(=O)c1cccc2ccc3ccccc3c12	0	-8	3	2	0	0	/
SMILES	FAS TE block	PfGluPho inh	H9c2 protect	CRFBP-R2 block	CRFBP-R2 agonist	aDG glyco up	aDG conf
O=C(NCc1ccc(F)cc1)C1CCC(CNS(=O)(=O)c2ccccc2)CC1 (stereo unspecified)	-4	-13	0	3	-1	0	/
Cc1cccn2c(=O)c3cc(C#N)c(=NC(=O)c4cccs4)n(CC(C)C)c3nc12	16	-4	-3	-7	19	0	/
CCC1CCCCN1CCCNC(=O)c1cn(CC)c2ccc(S(=O)(=O)N3CCc4ccccc4C3)cc2c1=O (stereo unspecified)	-7	-7	2	0	0	9.1*	0
CN(C)S(=O)(=O)c1ccc(N2CCCC2)c(C(=O)NCC2CCCCC2)c1	8	-1	-14	-15	0	0	/
Cc1ccc(NS(=O)(=O)c2ccc(C(=O)NC3CCN(Cc4ccccc4)CC3)cc2)cc1	3	-5	-15	-36	6	13*	4.8*
CCOC(=O)c1ccc(NC(=O)Cn2c(-c3nonc3N)nc3ccccc32)cc1	0	23	-12	5	2	0	/
Cc1cc2nc(-c3ccc(SCc4ccccc4C#N)nc3)[nH]c2cc1C	14	13	-3	-13	-1	2	/
O=C1/C(=C/c2cccnc2)SC(=S)N1NS(=O)(=O)c1ccccc1	-3	-4	0	23	-2	0	/
COc1cc2[nH]c3c(=O)n4c(nc3c2cc1OC)SCCC4	0	21	17	93*	44	31*	22*
CCCCc1c(-c2ccc(OC)c(OC)c2)ncn1CCc1ccccc1OC	8	/	/	/	/	14*	0
COc1ccc(NC(=O)CN2CCCCCC2)cc1OC	-2	0	-3	12	0	0	/
CCCCc1c(C)nn(-c2nnc3c4ccccc4n(C)c3n2)c1C	-4	18	-17	6	-1	4.2*	2
CC(C)=CC(=O)Nc1nc2ccc([N+](=O)[O-])cc2s1	3	-11	-6	-62	1	0	/
CCOc1ccc(S(=O)(=O)N2CCN(c3ccccc3OC)CC2)c2cccnc12	2	0	2	-13	0	6.5*	0
Cc1c(C#N)c(NC(=O)C(C)C)n(Cc2ccccc2)c1C	-5	5	5	-2	0	0	/
Cc1cc(NC(=O)c2cc(-c3cccc(OCC(C)C)c3)nc3ccccc23)no1	23	9	1	-38	5	0	/
O=[N+]([O-])c1cc2ccccc2c(O)c1O	-2	32	-1	7	-2	0	/
O=c1c2sc3nc(N4CCOCC4)c4c(c3c2ncn1-c1ccccc1)CCCC4	42	-5	2	-13	3	0	/
